Common to all, as to experiment: DAPPL (digital affinity profiling via proximity ligation, sequencing); 10 mM Tris-HCl pH 7.5, 50 mM NaCl, 1 mM DTT, 4% glycerol, room temperature, 30 min; GST-TFs on glutathione beads, 16-mer random dsDNA library, 0.1% formaldehyde crosslink after washing; high values mean tight binding
In one test the target is T1, FLI1 (Homo sapiens, UniProt Q01543 1-452).
T1 sequence: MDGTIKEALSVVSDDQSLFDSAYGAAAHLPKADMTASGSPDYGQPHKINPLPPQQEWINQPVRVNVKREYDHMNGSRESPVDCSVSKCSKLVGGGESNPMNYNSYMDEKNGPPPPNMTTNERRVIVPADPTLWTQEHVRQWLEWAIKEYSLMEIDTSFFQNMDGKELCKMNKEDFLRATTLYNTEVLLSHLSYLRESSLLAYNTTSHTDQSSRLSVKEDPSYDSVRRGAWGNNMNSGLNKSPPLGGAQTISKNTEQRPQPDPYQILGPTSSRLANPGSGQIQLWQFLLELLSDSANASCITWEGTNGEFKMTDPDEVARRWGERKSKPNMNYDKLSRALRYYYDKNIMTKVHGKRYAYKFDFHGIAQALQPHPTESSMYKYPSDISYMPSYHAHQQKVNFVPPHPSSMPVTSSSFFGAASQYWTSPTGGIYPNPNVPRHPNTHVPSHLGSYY
To be noted: protein: recombinant; tags: N-terminal GST; dsDNA, one strand shown. An outline of the steps: (§1)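 Sequencing on an Illumina NextSeq500 followed washing, crosslinking with 0.1% formaldehyde, proximity ligation (BsaI/T4 ligase, 1 h, 37 °C) and PCR amplification of pools that had been incubated for 30 min at room temperature with 200 nmole of a random double-stranded 16-mer DNA library in Tris/NaCl/DTT/glycerol buffer. Each pool held DNA-barcoded human transcription factors, expressed in yeast as GST fusions and captured on glutathione beads, plus a tag-only sample. Binding signal is a hexamer's read frequency for a factor divided by its frequency in the tag-only sample.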

In a further test the target is T2, ELK1 (Homo sapiens, UniProt P19419 1-428).
T2 sequence: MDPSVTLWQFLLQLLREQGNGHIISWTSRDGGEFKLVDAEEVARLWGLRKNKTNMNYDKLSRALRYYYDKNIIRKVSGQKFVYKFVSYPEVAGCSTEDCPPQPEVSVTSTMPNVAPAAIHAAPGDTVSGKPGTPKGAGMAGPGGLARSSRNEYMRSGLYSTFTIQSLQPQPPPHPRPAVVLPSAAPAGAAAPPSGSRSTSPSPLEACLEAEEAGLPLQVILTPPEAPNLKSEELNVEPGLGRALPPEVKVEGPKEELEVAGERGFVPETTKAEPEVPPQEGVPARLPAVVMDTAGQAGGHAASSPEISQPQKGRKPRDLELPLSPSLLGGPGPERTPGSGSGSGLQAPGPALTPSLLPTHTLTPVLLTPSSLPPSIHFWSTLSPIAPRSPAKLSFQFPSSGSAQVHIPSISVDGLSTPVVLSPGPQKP
The settings on record: protein: recombinant; tags: N-terminal GST; dsDNA, one strand shown. In short, it runs like this:
as §1

The next test addresses T3, GABPA (Homo sapiens, UniProt Q06546 1-454).
T3 sequence: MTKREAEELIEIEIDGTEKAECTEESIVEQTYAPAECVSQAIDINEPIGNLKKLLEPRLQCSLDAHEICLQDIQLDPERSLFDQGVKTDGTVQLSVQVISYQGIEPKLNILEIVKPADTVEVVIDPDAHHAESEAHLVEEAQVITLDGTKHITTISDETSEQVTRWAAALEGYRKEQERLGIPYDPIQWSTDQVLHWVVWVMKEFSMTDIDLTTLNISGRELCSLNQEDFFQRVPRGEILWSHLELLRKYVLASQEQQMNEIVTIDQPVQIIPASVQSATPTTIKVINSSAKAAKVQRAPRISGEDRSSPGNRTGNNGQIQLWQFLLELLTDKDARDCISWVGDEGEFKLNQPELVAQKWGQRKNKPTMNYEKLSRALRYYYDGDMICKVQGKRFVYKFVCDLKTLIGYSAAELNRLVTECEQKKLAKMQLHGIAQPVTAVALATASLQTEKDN
The settings on record: protein: recombinant; tags: N-terminal GST; dsDNA, one strand shown. An outline of the steps:
as §1

Another test has as its target T4, ERG (Homo sapiens, UniProt P11308 1-479).
T4 sequence: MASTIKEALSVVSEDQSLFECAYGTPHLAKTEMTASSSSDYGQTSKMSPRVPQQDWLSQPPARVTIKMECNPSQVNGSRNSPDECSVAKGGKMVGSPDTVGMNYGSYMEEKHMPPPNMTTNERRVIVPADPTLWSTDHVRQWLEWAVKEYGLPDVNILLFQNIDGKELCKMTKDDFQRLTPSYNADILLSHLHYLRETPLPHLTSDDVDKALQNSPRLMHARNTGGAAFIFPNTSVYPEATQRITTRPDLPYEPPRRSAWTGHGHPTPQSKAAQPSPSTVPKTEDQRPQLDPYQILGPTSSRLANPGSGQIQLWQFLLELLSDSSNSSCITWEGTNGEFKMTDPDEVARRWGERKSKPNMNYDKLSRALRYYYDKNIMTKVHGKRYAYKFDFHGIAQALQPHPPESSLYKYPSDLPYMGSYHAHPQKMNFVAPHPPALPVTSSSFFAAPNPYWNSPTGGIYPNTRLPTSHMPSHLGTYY
The settings on record: protein: recombinant; tags: N-terminal GST; dsDNA, one strand shown. In short, it runs like this: as §1

For the next test, the target named is ELF1 (Homo sapiens, UniProt P32519 1-619). To be noted: protein: recombinant; tags: N-terminal GST; dsDNA, one strand shown. An outline of the steps: as §1
The target of the next test is T5, EHF (Homo sapiens, UniProt Q9NZC4 1-300).
T5 sequence: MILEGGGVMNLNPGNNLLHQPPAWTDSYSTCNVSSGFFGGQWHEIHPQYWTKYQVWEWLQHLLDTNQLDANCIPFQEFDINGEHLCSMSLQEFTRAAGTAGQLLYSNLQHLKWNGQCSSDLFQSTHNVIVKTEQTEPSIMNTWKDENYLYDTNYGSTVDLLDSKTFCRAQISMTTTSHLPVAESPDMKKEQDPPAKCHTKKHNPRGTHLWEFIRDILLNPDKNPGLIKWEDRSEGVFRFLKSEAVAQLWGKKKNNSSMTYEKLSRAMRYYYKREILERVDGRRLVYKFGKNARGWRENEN
To be noted: protein: recombinant; tags: N-terminal GST; dsDNA, one strand shown. An outline of the steps:
as §1

Another test concerns the target SPI1 (Homo sapiens, UniProt P17947 1-270). The settings on record: protein: recombinant; tags: N-terminal GST; dsDNA, one strand shown. An outline of the steps:
as §1

The target of the next test is SPIB (Homo sapiens, UniProt Q01892 1-262). The settings on record: protein: recombinant; tags: N-terminal GST; dsDNA, one strand shown. In short, it runs like this:
as §1

The next test concerns the target T6, ELK3 (Homo sapiens, UniProt P41970 1-407).
T6 sequence: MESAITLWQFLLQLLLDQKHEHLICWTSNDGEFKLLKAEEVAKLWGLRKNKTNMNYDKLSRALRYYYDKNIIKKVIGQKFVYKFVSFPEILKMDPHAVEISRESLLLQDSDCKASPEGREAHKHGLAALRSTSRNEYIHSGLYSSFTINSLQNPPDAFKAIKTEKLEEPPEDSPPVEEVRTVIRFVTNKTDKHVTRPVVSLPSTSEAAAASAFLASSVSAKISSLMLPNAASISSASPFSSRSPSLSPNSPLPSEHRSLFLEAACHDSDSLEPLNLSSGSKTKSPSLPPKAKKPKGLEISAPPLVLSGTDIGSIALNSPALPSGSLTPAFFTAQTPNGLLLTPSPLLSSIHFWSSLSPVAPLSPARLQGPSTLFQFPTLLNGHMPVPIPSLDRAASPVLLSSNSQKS
The settings on record: protein: recombinant; tags: N-terminal GST; dsDNA, one strand shown. In short, it runs like this:
as §1

A further test addresses T7, FEV (Homo sapiens, UniProt Q99581 1-238).
T7 sequence: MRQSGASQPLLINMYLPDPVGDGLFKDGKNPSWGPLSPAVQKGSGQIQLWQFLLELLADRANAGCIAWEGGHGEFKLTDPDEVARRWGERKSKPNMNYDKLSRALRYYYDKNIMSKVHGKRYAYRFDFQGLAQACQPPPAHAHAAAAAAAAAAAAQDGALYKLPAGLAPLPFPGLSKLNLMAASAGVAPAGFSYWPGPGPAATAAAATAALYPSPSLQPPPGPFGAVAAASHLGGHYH
To be noted: protein: recombinant; tags: N-terminal GST; dsDNA, one strand shown. In short, it runs like this:
as §1

Another test concerns the target ETV5 (Homo sapiens, UniProt P41161 1-510). To be noted: protein: recombinant; tags: N-terminal GST; dsDNA, one strand shown. An outline of the steps: as §1
The next test addresses HSF1 (Homo sapiens, UniProt Q00613 1-529). To be noted: protein: recombinant; tags: N-terminal GST; chain copies: 3; dsDNA, one strand shown. In short, it runs like this: as §1
The next test has as its target T8, SPIC (Homo sapiens, UniProt Q8N5J4 1-248).
T8 sequence: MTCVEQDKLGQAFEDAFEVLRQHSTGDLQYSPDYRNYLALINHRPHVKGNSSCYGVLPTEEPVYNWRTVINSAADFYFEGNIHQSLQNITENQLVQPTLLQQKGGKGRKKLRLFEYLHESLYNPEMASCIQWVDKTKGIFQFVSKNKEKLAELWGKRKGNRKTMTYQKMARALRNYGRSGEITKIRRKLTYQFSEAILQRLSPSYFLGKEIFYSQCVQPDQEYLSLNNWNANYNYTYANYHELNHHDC
To be noted: protein: recombinant; tags: N-terminal GST; dsDNA, one strand shown. An outline of the steps:
as §1

Another test concerns the target ELF4 (Homo sapiens, UniProt Q99607 1-663). To be noted: protein: recombinant; tags: N-terminal GST; dsDNA, one strand shown. In short, it runs like this: as §1
For a further test, the target named is T9, ELK4 (Homo sapiens, UniProt P28324-2 1-405).
T9 sequence: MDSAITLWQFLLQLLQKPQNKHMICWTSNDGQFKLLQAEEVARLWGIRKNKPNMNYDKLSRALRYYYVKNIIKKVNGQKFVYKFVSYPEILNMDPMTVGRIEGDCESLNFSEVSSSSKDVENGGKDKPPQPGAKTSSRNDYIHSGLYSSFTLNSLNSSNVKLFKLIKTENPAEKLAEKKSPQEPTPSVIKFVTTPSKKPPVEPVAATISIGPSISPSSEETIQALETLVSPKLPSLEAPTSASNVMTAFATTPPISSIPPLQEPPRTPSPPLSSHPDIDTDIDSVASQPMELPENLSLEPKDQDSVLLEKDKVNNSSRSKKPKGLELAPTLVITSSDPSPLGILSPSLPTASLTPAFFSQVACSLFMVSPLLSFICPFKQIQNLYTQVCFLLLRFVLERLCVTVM
The settings on record: protein: recombinant; tags: N-terminal GST; dsDNA, one strand shown. In short, it runs like this:
as §1

In a further test the target is T10, ETV2 (Homo sapiens, UniProt O00321 1-342).
T10 sequence: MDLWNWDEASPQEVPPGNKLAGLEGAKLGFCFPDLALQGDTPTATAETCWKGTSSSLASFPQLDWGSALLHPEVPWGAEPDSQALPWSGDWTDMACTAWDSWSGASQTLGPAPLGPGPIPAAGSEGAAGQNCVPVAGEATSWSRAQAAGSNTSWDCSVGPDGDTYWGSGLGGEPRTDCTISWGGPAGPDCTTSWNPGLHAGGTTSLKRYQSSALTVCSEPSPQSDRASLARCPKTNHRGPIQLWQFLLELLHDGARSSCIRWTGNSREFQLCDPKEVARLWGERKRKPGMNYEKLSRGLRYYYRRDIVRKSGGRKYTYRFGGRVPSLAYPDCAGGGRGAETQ
To be noted: protein: recombinant; tags: N-terminal GST; dsDNA, one strand shown. An outline of the steps:
as §1

For a further test, the target named is T11, ELF3 (Homo sapiens, UniProt P78545 1-371).
T11 sequence: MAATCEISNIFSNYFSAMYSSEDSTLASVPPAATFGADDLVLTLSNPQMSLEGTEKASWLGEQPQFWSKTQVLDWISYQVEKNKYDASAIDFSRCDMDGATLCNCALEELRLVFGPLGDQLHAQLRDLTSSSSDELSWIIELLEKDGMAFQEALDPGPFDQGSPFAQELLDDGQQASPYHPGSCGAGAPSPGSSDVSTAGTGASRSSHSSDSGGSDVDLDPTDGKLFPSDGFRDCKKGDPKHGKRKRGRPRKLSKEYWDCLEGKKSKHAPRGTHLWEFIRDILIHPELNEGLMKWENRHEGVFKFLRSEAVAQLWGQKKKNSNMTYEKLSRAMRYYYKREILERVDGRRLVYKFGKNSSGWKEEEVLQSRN
To be noted: protein: recombinant; tags: N-terminal GST; dsDNA, one strand shown. In short, it runs like this: as §1

A further test deals with ETV1 (Homo sapiens, UniProt P50549 1-477). The settings on record: protein: recombinant; tags: N-terminal GST; dsDNA, one strand shown. An outline of the steps: as §1
ETV1, sequence (P50549 whole entry): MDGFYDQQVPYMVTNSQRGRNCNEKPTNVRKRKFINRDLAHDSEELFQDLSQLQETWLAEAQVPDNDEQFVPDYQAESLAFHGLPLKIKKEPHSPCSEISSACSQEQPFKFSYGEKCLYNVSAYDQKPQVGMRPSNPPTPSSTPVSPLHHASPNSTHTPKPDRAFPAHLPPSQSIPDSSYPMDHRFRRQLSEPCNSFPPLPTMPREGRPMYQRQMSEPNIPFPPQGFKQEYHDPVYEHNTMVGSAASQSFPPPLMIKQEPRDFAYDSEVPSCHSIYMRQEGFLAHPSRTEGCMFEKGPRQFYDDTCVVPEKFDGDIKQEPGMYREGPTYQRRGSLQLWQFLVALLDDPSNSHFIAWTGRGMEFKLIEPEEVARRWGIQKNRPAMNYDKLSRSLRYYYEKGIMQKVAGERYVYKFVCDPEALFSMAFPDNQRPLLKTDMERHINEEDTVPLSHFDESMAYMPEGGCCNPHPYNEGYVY

ELF1, sequence (P32519 whole entry): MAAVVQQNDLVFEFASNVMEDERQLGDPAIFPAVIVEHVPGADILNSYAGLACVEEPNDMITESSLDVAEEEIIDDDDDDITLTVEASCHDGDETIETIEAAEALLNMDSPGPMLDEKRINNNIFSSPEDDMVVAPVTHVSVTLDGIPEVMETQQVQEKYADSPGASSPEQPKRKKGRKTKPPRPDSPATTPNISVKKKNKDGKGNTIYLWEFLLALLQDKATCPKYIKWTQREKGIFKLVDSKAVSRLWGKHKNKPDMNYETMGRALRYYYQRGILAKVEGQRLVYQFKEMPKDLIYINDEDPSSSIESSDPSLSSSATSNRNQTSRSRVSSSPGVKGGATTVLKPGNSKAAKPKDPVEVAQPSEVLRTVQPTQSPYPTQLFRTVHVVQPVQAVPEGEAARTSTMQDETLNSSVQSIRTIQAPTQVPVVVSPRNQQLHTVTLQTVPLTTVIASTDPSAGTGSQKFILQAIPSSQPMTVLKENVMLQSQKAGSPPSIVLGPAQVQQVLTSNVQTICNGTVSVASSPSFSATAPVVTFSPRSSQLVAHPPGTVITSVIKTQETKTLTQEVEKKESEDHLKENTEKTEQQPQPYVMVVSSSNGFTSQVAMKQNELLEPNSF
ETV5, sequence (P41161 whole entry): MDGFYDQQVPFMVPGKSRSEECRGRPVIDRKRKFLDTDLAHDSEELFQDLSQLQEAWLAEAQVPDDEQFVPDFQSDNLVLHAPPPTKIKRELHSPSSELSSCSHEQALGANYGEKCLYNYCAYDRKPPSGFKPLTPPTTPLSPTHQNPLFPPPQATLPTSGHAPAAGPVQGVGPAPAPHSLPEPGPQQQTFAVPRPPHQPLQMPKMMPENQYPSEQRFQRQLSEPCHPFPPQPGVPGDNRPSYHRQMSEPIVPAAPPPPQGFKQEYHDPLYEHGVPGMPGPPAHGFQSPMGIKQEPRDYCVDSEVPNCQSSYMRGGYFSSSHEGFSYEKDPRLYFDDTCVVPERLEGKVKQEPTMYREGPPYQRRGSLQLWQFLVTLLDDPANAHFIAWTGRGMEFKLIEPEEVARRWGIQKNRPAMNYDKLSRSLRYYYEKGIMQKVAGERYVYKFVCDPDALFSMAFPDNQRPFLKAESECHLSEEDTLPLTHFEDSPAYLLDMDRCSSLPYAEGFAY
SPIB, sequence (Q01892 whole entry): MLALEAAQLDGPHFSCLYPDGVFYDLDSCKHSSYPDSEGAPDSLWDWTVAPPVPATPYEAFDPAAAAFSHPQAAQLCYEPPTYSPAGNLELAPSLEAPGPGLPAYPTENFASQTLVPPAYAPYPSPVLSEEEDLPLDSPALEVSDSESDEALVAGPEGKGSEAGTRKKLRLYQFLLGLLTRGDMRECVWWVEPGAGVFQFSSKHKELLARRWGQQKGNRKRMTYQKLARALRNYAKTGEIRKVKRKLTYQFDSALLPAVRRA
ELF4, sequence (Q99607 whole entry): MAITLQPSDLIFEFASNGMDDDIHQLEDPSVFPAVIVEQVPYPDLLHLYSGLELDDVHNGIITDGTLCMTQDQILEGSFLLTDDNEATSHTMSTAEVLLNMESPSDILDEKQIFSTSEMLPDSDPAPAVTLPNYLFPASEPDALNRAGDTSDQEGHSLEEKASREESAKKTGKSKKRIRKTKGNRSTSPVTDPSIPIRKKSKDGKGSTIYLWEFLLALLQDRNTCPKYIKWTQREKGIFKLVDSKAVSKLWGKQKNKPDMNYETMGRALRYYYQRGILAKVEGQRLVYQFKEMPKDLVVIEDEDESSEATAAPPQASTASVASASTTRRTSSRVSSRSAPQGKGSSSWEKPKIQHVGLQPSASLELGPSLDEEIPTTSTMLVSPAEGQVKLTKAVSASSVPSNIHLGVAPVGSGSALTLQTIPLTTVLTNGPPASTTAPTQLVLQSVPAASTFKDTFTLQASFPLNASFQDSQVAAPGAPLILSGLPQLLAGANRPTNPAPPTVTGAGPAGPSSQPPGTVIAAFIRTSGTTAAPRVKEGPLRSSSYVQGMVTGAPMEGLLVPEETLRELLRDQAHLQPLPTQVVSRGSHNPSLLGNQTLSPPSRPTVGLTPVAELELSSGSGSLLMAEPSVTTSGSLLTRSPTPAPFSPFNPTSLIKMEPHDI
HSF1, sequence (Q00613 whole entry): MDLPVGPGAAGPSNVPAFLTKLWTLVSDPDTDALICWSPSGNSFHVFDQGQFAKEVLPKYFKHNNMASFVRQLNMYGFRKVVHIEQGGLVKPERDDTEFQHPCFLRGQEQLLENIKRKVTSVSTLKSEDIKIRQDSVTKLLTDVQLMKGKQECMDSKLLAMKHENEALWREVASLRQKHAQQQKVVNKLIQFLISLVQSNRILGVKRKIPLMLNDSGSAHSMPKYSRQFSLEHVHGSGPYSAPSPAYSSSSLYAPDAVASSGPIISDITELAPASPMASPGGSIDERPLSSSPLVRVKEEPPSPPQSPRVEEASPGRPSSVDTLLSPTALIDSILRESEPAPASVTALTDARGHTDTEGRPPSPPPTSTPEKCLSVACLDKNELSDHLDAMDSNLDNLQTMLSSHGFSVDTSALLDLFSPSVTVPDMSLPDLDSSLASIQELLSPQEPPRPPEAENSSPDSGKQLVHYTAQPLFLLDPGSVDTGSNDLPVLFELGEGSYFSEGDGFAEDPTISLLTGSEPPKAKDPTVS

Regarding CGATAC, the binding signal with FLI1 was 1.19 fold enrichment (6-mer frequency, TF over GST control); in the test with ELK1, 1.19 fold enrichment (6-mer frequency, TF over GST control); with GABPA it was 1.27 fold enrichment (6-mer frequency, TF over GST control); with ERG, 1.18 fold enrichment (6-mer frequency, TF over GST control); in the test with ELF1, 1.19 fold enrichment (6-mer frequency, TF over GST control); in the test with EHF, 1.2 fold enrichment (6-mer frequency, TF over GST control). In addition, the binding signal with SPI1 is 1.15 fold enrichment (6-mer frequency, TF over GST control); with SPIB, 1.06 fold enrichment (6-mer frequency, TF over GST control); with ELK3, 1.14 fold enrichment (6-mer frequency, TF over GST control); in the test with FEV, 1.14 fold enrichment (6-mer frequency, TF over GST control); with ETV5 it was 1.13 fold enrichment (6-mer frequency, TF over GST control); with HSF1, 1.01 fold enrichment (6-mer frequency, TF over GST control). Besides, the binding signal with SPIC is 1.34 fold enrichment (6-mer frequency, TF over GST control); in the test with ELF4 it was 1.25 fold enrichment (6-mer frequency, TF over GST control); with ELK4, 1.15 fold enrichment (6-mer frequency, TF over GST control); in the test with ETV2, 1.18 fold enrichment (6-mer frequency, TF over GST control); in the test with ELF3, 1.14 fold enrichment (6-mer frequency, TF over GST control); with ETV1, 1.13 fold enrichment (6-mer frequency, TF over GST control).

The record behind these values is PMC7862700, “An all-to-all approach to the identification of sequence-specific readers for epigenetic DNA modifications on cytosine”.
